Source: the supplement of paper PMC12494721
Counter-ions that a name gives are not always drawn.

Assays:
Conditions in all cases: 20 µM; incubation time: 27 h, anaerobic, 37 °C;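 for the amine columns active = adjusted P below 0.05 in both replicates with a change the same way and a mean fold change under 0.8 or over 1.25; inactive = the rest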
[1] = system: Clostridium sporogenes DSM 1664; experiment: growth (OD595) fold change vs plate DMSO controls (fold change (ratio)); higher = more growth
In short: (§1)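 Shaken 96-well cultures in mGAM, grown anaerobically for 27 h at 37 °C, were read at 595 nm. OD came from blank-subtracted readings, corrected for background with 20 µM compound solutions in water and scaled by a calibration factor of 5. Growth is the fold change versus the plate's median DMSO control. Values average 2 biological replicates, and any fold change above 1.5 is NA.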

[2] = system: Escherichia coli IAI1; experiment: as above
In short: as §1

[3] = system: Klebsiella aerogenes DSM 30053; experiment: as above
In short: as §1

[4] = system: Ruminococcus gnavus DSM 108212; experiment: as above
In short: as §1

[5] = system: Klebsiella aerogenes DSM 30053; experiment: fold change of Histamine concentration vs plate DMSO controls (fold change (ratio)); higher = more amine produced, active = hit call of the paper (significant change in both replicates, either direction)
In short: (§2)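 Anaerobic mGAM cultures of four gut bacterial strains were grown at 37 °C for 27 h in 80 µL wells, starting at OD 0.1 before 1:1 dilution. Compounds were at 20 µM final (sweeteners 50 µM). Whole cultures were extracted with cold acetonitrile/methanol containing 0.1% formic acid and centrifuged. Amines were quantified by LC–triple-quadrupole MS (dynamic MRM) against external calibration curves and drift-corrected within batch. Each value is the fold change versus plate DMSO controls, averaged over 2 biological replicates.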

[6] = system: Clostridium sporogenes DSM 1664; experiment: fold change of Tryptamine concentration vs plate DMSO controls (fold change (ratio)); higher = more amine produced, active = hit call of the paper (significant change in both replicates, either direction)
In short: as §2

[7] = system: Ruminococcus gnavus DSM 108212; experiment: as above
In short: as §2

[8] = system: Escherichia coli IAI1; experiment: fold change of Putrescine concentration vs plate DMSO controls (fold change (ratio)); higher = more amine produced, active = hit call of the paper (significant change in both replicates, either direction)
In short: as §2

[9] = system: Klebsiella aerogenes DSM 30053; experiment: as above
In short: as §2

[10] = system: Escherichia coli IAI1; experiment: fold change of Cadaverine concentration vs plate DMSO controls (fold change (ratio)); higher = more amine produced, active = hit call of the paper (significant change in both replicates, either direction)
In short: as §2

[11] = system: Klebsiella aerogenes DSM 30053; experiment: as above
In short: as §2

[12] = system: Ruminococcus gnavus DSM 108212; experiment: fold change of 2-Phenylethylamine concentration vs plate DMSO controls (fold change (ratio)); higher = more amine produced, active = hit call of the paper (significant change in both replicates, either direction)
In short: as §2

| Compound | growth [1] | growth [2] | growth [3] | growth [4] | fold change of Histamine concentration [5] | fold change of Tryptamine concentration [6] | fold change of Tryptamine concentration [7] | fold change of Putrescine concentration [8] | fold change of Putrescine concentration [9] | fold change of Cadaverine concentration [10] | fold change of Cadaverine concentration [11] | fold change of 2-Phenylethylamine concentration [12] |
| --- | --- | --- | --- | --- | --- | --- | --- | --- | --- | --- | --- | --- |
| CC(C)=CC1C(C(=O)OCc2cccc(Oc3ccccc3)c2)C1(C)C (centres undefined) [Phenothrin] | 0.963 | 1.02 | 1.05 | 1.06 | 0.924 (inactive) | 1.02 (inactive) | 1.05 (inactive) | 1.07 (inactive) | 1.02 (inactive) | 1.03 (inactive) | 1.01 (inactive) | 1.06 (inactive) |
| Fc1ccc(Oc2ccnc3cc(Cl)cc(Cl)c23)cc1 | 1.06 | 1.01 | 1.02 | 1.04 | 1.02 (inactive) | 1.01 (inactive) | 0.957 (inactive) | 1.05 (inactive) | 1.02 (inactive) | 0.961 (inactive) | 1 (inactive) | 0.915 (inactive) |
| COC(=O)N(C(=O)N1CO[C@@]2(C(=O)OC)Cc3cc(Cl)ccc3C2=N1)c1ccc(OC(F)(F)F)cc1 | 1.15 | 0.998 | 0.992 | 0.903 | 0.975 (inactive) | 1.03 (inactive) | 1.03 (inactive) | 0.945 (inactive) | 0.915 (inactive) | 0.907 (inactive) | 1.03 (inactive) | 0.986 (inactive) |
| N#Cc1sc2c(=O)c3ccccc3c(=O)c=2sc1C#N | 1.14 | 1.02 | 0.963 | 1.01 | 0.994 (inactive) | 0.877 (inactive) | 0.906 (inactive) | 1.02 (inactive) | 1.01 (inactive) | 1.02 (inactive) | 0.992 (inactive) | 0.827 (inactive) |
| CNC(=O)Oc1cccc2ccccc12 | 1.12 | 0.98 | 1 | 0.969 | 0.989 (inactive) | 0.933 (inactive) | 0.989 (inactive) | 1.06 (inactive) | 1.01 (inactive) | 0.965 (inactive) | 1.01 (inactive) | 0.97 (inactive) |
| COc1cc2c(c(OC)c1OC)-c1ccc(OC)c(=O)cc1[C@@H](NC(C)=O)CC2 [Colchicine] | 0.992 | 1.02 | 0.975 | 1.16 | 1.06 (inactive) | 1.02 (inactive) | 0.889 (inactive) | 1.04 (inactive) | 1.02 (inactive) | 1.04 (inactive) | 0.983 (inactive) | 0.829 (inactive) |
| CNC(=O)Oc1ccc2c(c1)[C@]1(C)CCN(C)[C@@H]1N2C [Eserine hemisulfate salt] | 1.02 | 1.06 | 0.988 | 1.05 | 1.04 (inactive) | 1.02 (inactive) | 1.03 (inactive) | 1.06 (inactive) | 0.996 (inactive) | 0.999 (inactive) | 0.975 (inactive) | 1.05 (inactive) |
| O=C1c2ccccc2C(=O)N1SC(Cl)(Cl)Cl | 1.06 | 1 | 0.997 | 0.937 | 1 (inactive) | 0.983 (inactive) | 0.999 (inactive) | 1.05 (inactive) | 1 (inactive) | 0.969 (inactive) | 0.988 (inactive) | 0.999 (inactive) |
| Cc1ccccc1[N+](=O)[O-] [2-Nitrotoluene] | 0.884 | 0.993 | 0.968 | 0.984 | 0.994 (inactive) | 0.993 (inactive) | 0.981 (inactive) | 0.996 (inactive) | 1.01 (inactive) | 1.01 (inactive) | 0.993 (inactive) | 0.978 (inactive) |
| CC[C@H](C)[C@H]1O[C@]2(C=C[C@@H]1C)C[C@@H]1C[C@@H](C/C=C(\C)[C@@H](O[C@H]3C[C@H](OC)[C@@H](O[C@H]4C[C@H](OC)[C@@H](O)[C@H](C)O4)[C@H](C)O3)[C@@H](C)/C=C/C=C3\CO[C@@H]4[C@H](O)C(C)=C[C@@H](C(=O)O1)[C@]34O)O2.CO[C@H]1C[C@H](O[C@H]2[C@H](C)O[C@@H](O[C@@H]3/C(C)=C/C[C@@H]4C[C@@H](C[C@]5(C=C[C@H](C)[C@@H](C(C)C)O5)O4)OC(=O)[C@@H]4C=C(C)[C@@H](O)[C@H]5OC/C(=C\C=C\[C@@H]3C)[C@]54O)C[C@@H]2OC)O[C@@H](C)[C@@H]1O [Avermectin B1] | 1.13 | 1.06 | 0.967 | 0.91 | 0.906 (inactive) | 0.921 (inactive) | 0.929 (inactive) | 1.06 (inactive) | 0.985 (inactive) | 0.996 (inactive) | 0.995 (inactive) | 0.883 (inactive) |
| CC(C)c1cccc(C(C)C)c1O [Propofol] | 1.24 | 1.01 | 1 | 1.03 | 1.05 (inactive) | 0.931 (inactive) | 0.964 (inactive) | 0.865 (inactive) | 1.01 (inactive) | 1.34 (active) | 0.989 (inactive) | 0.908 (inactive) |
| CC1(C)CON(Cc2ccccc2Cl)C1=O | 0.972 | 0.994 | 0.994 | 0.976 | 1.02 (inactive) | 1.02 (inactive) | 1.01 (inactive) | 1.01 (inactive) | 1 (inactive) | 1.02 (inactive) | 0.986 (inactive) | 0.993 (inactive) |
| C#C[C@]1(O)CC[C@H]2[C@@H]3CCC4=CC(=O)CCC4=C3C=C[C@@]21CC [Gestrinone] | 1.02 | 0.985 | 0.996 | 1.04 | 0.947 (inactive) | 1.03 (inactive) | 1.16 (inactive) | 0.88 (inactive) | 0.96 (inactive) | 0.913 (inactive) | 1.03 (inactive) | 1.18 (inactive) |
| COC(=O)Nc1nc2ccccc2[nH]1 | 0.898 | 0.977 | 0.989 | 0.903 | 1.01 (inactive) | 0.968 (inactive) | 0.959 (inactive) | 0.997 (inactive) | 1 (inactive) | 1 (inactive) | 0.989 (inactive) | 0.951 (inactive) |
| N#C/N=C1\SCCN1Cc1ccc(Cl)nc1 | 1.01 | 0.969 | 0.996 | 1 | 0.995 (inactive) | 1 (inactive) | 1 (inactive) | 1.04 (inactive) | 0.994 (inactive) | 0.991 (inactive) | 1 (inactive) | 1.03 (inactive) |
| N#Cc1nn(-c2c(Cl)cc(C(F)(F)F)cc2Cl)c(N)c1[S+]([O-])C(F)(F)F (centres undefined) [Fipronil] | 1.26 | 1.11 | 1.1 | 1.28 | 0.947 (inactive) | 1.05 (inactive) | 1 (inactive) | 1.03 (inactive) | 0.981 (inactive) | 1.01 (inactive) | 1 (inactive) | 1.04 (inactive) |
| CNC(=O)c1cc(Cl)cc(C)c1NC(=O)c1cc(Br)nn1-c1ncccc1Cl | 0.896 | 1.11 | 1.06 | 1.17 | 0.901 (inactive) | 0.953 (inactive) | 0.997 (inactive) | 1.02 (inactive) | 0.982 (inactive) | 0.964 (inactive) | 0.999 (inactive) | 1.01 (inactive) |
| Cc1cccc2sc3nncn3c12 | 0.977 | 1 | 0.981 | 1 | 0.973 (inactive) | 0.982 (inactive) | 0.98 (inactive) | 0.99 (inactive) | 0.997 (inactive) | 1.03 (inactive) | 0.995 (inactive) | 0.992 (inactive) |
| CCCCN(CCCC)N=O [DBNA (N-nitrosodibutylamine)] | 0.789 | 0.729 | 0.673 | 0.238 | 1.03 (inactive) | 1.01 (inactive) | 1.01 (inactive) | 1.03 (inactive) | 1.02 (inactive) | 1.05 (inactive) | 1.01 (inactive) | 1.01 (inactive) |
| OCC(O)CCl (racemic) | 0.938 | 1.02 | 0.97 | 0.97 | 1.01 (inactive) | 1.11 (inactive) | 1.08 (inactive) | 0.975 (inactive) | 0.959 (inactive) | 0.891 (inactive) | 1 (inactive) | 1.18 (inactive) |
| CC(=O)O[C@H]1CC[C@@]2(C)C(=CC[C@@H]3[C@@H]2CC[C@]2(C)C(=O)CC[C@@H]32)C1 [Dehydroisoandosterone 3-acetate] | 0.905 | 1.04 | 0.994 | 1.08 | 1.02 (inactive) | 0.937 (inactive) | 1.04 (inactive) | 1.08 (inactive) | 1.04 (inactive) | 1.01 (inactive) | 1.01 (inactive) | 1.04 (inactive) |
| COc1ccc2c(c1)[C@]13CCCC[C@@H]1[C@H](C2)N(C)CC3 [Dextromethorphan hydrobromide monohydrate] | 1.05 | 0.975 | 1.05 | 0.761 | 0.977 (inactive) | 0.991 (inactive) | 0.998 (inactive) | 0.962 (inactive) | 0.999 (inactive) | 1.01 (inactive) | 1.02 (inactive) | 1.04 (inactive) |
| CN/C(=N\[N+](=O)[O-])NCc1cnc(Cl)s1 | 0.943 | 0.968 | 0.989 | 0.944 | 1.01 (inactive) | 0.953 (inactive) | 0.989 (inactive) | 0.98 (inactive) | 1 (inactive) | 1.07 (inactive) | 0.994 (inactive) | 1 (inactive) |
| CC(C)N(CCC(C(N)=O)(c1ccccc1)c1ccccn1)C(C)C (centres undefined) [Disopyramide] | 1.08 | 1.04 | 1.01 | 0.817 | 0.927 (inactive) | 0.996 (inactive) | 1 (inactive) | 1.06 (inactive) | 0.996 (inactive) | 1.01 (inactive) | 1 (inactive) | 0.972 (inactive) |
| CNC(C)(C)Cc1ccccc1 [Mephentermine hemisulfate] | 1.05 | 0.976 | 0.99 | 0.991 | 0.952 (inactive) | 1.04 (inactive) | 1.24 (inactive) | 1.03 (inactive) | 0.952 (inactive) | 0.943 (inactive) | 1.01 (inactive) | 1.38 (inactive) |
| COP(=O)(NC(C)=O)SC (centres undefined) | 1.04 | 0.98 | 1.02 | 1.04 | 1 (inactive) | 1.02 (inactive) | 1 (inactive) | 1.02 (inactive) | 1 (inactive) | 1.02 (inactive) | 0.997 (inactive) | 1 (inactive) |
| C[C@@H]1CC[C@H]2[C@@H](C)C(=O)O[C@@H]3O[C@@]4(C)CC[C@@H]1[C@]32OO4 [Artemisinin] | 0.953 | 0.972 | 1.02 | 1.13 | 1.01 (inactive) | 1.02 (inactive) | 1.03 (inactive) | 1.01 (inactive) | 1.01 (inactive) | 0.966 (inactive) | 1.01 (inactive) | 1.03 (inactive) |
